# HSP90 refold inh – HSP90 refolding inhibition in rabbit reticulocyte lysate; luciferase refolding luminescence, 3 h; inhibition, % at 5.6 µM; actives 0.91% (n = 290,000);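 active = inhibition above the screen-wide mean plus 3 SD, computed separately per campaign, cut at about 16% in these data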;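 note: 0% = DMSO wells and 100% = 60 µM geldanamycin wells; inhibitors lower the luminescence because luciferase stays unfolded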
# HSF-1 act – increases HSF-1 driven luciferase reporter signal; NIH3T3-HGL HSF-1 luciferase reporter, MG132, 8 h; 100% = twice DMSO control signal; activation, % at 9 µM; actives 1.7% (n = 300,000); AID 504408;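 active = mean replicate activation of at least 50% with a set share of replicates each reaching 50%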;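 note: 0% = median of the neutral control wells and 100% = twice that signal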
# ARNT TACC3 PPI – disruptors of human ARNT/TACC3 interaction; inhibition, % at 9.99 µM; AID 623870; AlphaScreen His-ARNT PAS-B/GST-TACC3 binding, luminescence; TACC3 fragment carries E629A point mutation; Q9Y6A5; actives 0.66% (n = 390,000);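 active = mean inhibition of replicates at least 50% and at least half of replicates each reaching 50%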;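 note: 0% = complete ARNT plus TACC3 wells and 100% = ARNT alone without TACC3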
# HSF1 inh – HSF1 inhibition. actives 0.77% (n = 300,000). NIH3T3-HGL HSE-luciferase, MG132-induced, luminescence 8 h; active compounds read low. activity change, negative = inhibition, % at 7.5 µM (by protocol);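 active = more than half of replicate wells show activity change below -50%, luminescence cut by over half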;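 note: luciferase reports HSF-1 transcriptional activity via heat shock element; 0% = median of DMSO wells and -100% = zero luminescence signal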
# HIF act – HIF pathway transcriptional activation; actives 0.32% (n = 300,000); activation, % at 7.5 µM (by protocol); AID 1910; U2OS HRE-luciferase reporter, luminescence; normalized: DMSO 0%, desferrioxamine 100%;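 active = mean activation of at least 10% of the iron chelator positive control signal, with at least half of replicates also reaching 10%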
# AlphaScreen ctr – counter-screen for ARNT/TACC3 inhibitors: AlphaScreen artifacts; shares compounds with ARNT TACC3 PPI; His-ARNT PASB-GST AlphaScreen artifact counter-screen, luminescence; AC50, µM (top dose mostly 68 µM), without a hit: at the top dose activity change, negative = signal decrease; actives 50% (n = 1,200);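 active = every separate test run was called active for a drop in luminescence, with AC50 within twice the top valid dose, actives reach about 71 µM in these data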
# An asterisk follows results filed as active; / = no result shown; [ ] = another dose, or the depositor's remark. The list is not random: actives were taken first. Their share in the collection is about 3.1%.
SMILES,HSP90 refold inh,HSF-1 act,ARNT TACC3 PPI,HSF1 inh,HIF act,AlphaScreen ctr
CN1[C@@H]2Cn3c(ccc(/C=C/c4ccccc4)c3=O)[C@H]1[C@@H](C(=O)NC1CCC1)[C@@H]2CO,/,/,-19.8,/,/,/
COc1ccc(OC)c(NC(=O)CSc2ccc3nnc(-c4ccccn4)n3n2)c1,-2.7,9.2,53.3*,-4.5,-0.2,-30.2%
CNc1nc(C(=O)O)nc(N2CCOCC2)n1,3.6,10.3,56.4*,3.1,-0.3,-31.5%
CC1CN(Cc2ccc(O)c3ncccc23)CC(C)O1 (stereo not drawn),/,/,/,/,/,4.69µM*
CC(C)NC(=O)Nc1ccc2c(c1)CC(=O)N([C@H](C)CO)C[C@@H](C)[C@@H](CN(C)Cc1ccc(Oc3ccccc3)cc1)O2,/,/,active,/,/,70.9µM*
CO[C@H]1CN(C)C(=O)c2ccc(NS(C)(=O)=O)cc2OC[C@H](C)N(C(=O)C2CCCC2)C[C@@H]1C,/,/,-2.6,/,/,/
CN(C)CC(=O)Nc1ccc2c(c1)[C@H]1C[C@H](CC(=O)NCCN3CCCCC3)O[C@@H](CO)[C@H]1O2,/,/,-15.9,/,/,/
Cc1cc(=O)[nH]c(SCc2nc3ccccc3s2)n1,-5.1,-2.5,-1.9,19.0,0.1,/
CO[C@@H]1CN(C)C(=O)c2cc(NC(C)=O)ccc2OC[C@@H](C)N(Cc2cccc(F)c2)C[C@H]1C,/,/,4.4,/,/,/
Cc1ccn2c(Nc3ccccc3C)c(-c3ccccn3)nc2c1,0.1,-0.6,70.2*,-1.7,12.4*,21.5µM*
CC(=O)c1cccc(OCCN2C(=O)NC(C)(C)C2=O)c1,-1.3,9.8,-2.2,1.7,-0.6,/
C[C@H](CO)N1C[C@H](C)[C@H](CN(C)C(=O)Nc2ccc(F)cc2)Oc2cc(/C=C/c3ccccc3)ccc2S1(=O)=O,/,/,-2.2,/,/,/
Cc1ccc(S(=O)(=O)N(C)C[C@@H]2Oc3ccc(NC(=O)Cc4cn(C)c5ccccc45)cc3C(=O)N([C@@H](C)CO)C[C@H]2C)cc1,/,/,6.8,/,/,/
CC(C)NC(=O)N(C)C[C@H]1Oc2ccc(N(C)C)cc2CC(=O)N([C@@H](C)CO)C[C@@H]1C,/,/,60.2*,/,/,9.5%[42 µM]
Cc1cccc(C(=O)Nc2nnc(-c3cccnc3)o2)c1,1.1,-25.6,58.9*,-13.8,-0.2,-34.7%
C[C@@H]1CCCCO[C@@H](CN(C)S(=O)(=O)c2cccs2)[C@H](C)CN([C@H](C)CO)C(=O)c2cc(NS(C)(=O)=O)ccc2O1,/,/,17.5,/,/,/
CCCNC(=O)[C@H]1[C@H](CO)[C@H]2Cn3c(ccc(-c4ccccc4)c3=O)[C@@H]1N2C(=O)C1CC1,/,/,-0.1,/,/,/
COc1ccc(-c2cnc3c(c2)C(=O)N([C@H](C)CO)C[C@@H](C)[C@H](CN(C)Cc2cccnc2)O3)cc1,/,/,108.4*,/,/,-2.6%[38 µM]
COc1cccc(S(=O)(=O)Nc2ccc3c(c2)OC[C@H](C)NC[C@H](C)[C@H](OC)CN(C)C3=O)c1,/,/,1.3,/,/,/
CN1[C@@H]2c3ccc(-c4ccncc4)c(=O)n3C[C@H]1[C@H](CO)[C@H]2C(=O)NCCc1ccccc1,/,/,-5.3,/,/,/
Cc1cccc(NC(=O)/C(C#N)=C/c2ccc(Cl)cc2)n1,-3.2,-6.3,5.9,-3.5,-0.4,/
O=C(c1ccc(OC2CCN(CCc3ccccc3)CC2)cc1)N1CCCC1,-1.1,-12.3,-4.8,-1.4,-0.3,/
C[C@@H]1CN([C@H](C)CO)C(=O)Cc2cc(N(C)C)ccc2O[C@@H]1CN(C)C(=O)NC1CCCCC1,/,/,0.0,/,/,/
Oc1ccc(CNC2Cc3ccccc3C2)c2cccnc12,/,/,/,/,/,2.41µM*
COc1ccc(O)c(/C=N\NC(=O)CCn2nnc3ccccc32)c1,0.5,0.2,50.6*,0.2,1.6,-8.0%
SMILES,HSP90 refold inh,HSF-1 act,ARNT TACC3 PPI,HSF1 inh,HIF act,AlphaScreen ctr
COc1ccccc1-c1cn(CC[C@@H]2CC[C@@H](NC(=O)C3CCOCC3)[C@@H](CO)O2)nn1,/,/,-0.8,/,/,/
Cc1csc(NC(=O)c2cccn2C)n1,-5.2,25.7,1.9,15.0,1.3,/
O=C(Nc1nnc(-c2ccco2)o1)c1cccc2ccccc12,2.6,25.5,16.9,-8.5,-0.3,/
Cc1ccc(C(=O)Oc2ccc(/C=C3\C(=N)N4N=C(N5CCOCC5)SC4=NC3=O)cc2)cc1,-1.4,42.0,56.3*,22.9,1.0,-27.0%
O=C(CSc1ccc2nnc(-c3ccccn3)n2n1)Nc1ccc(F)cc1F,-2.5,-5.3,53.0*,-4.1,-0.5,-33.8%
O=C(NCCCn1ccnc1)C(=O)NCC1OCCN1S(=O)(=O)c1ccc(F)cc1 (stereo not drawn),-0.9,4.8,58.0*,-7.0,0.0,31.6µM*
COc1ccc(S(=O)(=O)N2CCCOC2CNC(=O)C(=O)NCCCn2ccnc2)cc1 (stereo not drawn),-1.5,-11.5,/,3.2,-0.5,/
